# Where “and” joins values, the source holds several entries; their conditions need not be identical. Equal values may be shown once. Calls of active or inactive are those of the source.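 How the source made its calls, unless noted: active means thallium flux through the channel raised or lowered by more than 3 SD from vehicle-only wells, actives on both sides; inactive means the rest.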
# Experiments:
# [1] = P. berghei load reduction in hepatocytes – cell-based, HepG2, luciferase luminescence, HepG2 viability, primary screen (AID 624349; in the data active means parasite load remaining mostly below about 12%, no sharp cut-off; inactive means mostly above about 10%;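 further: 100% = mean of DMSO negative control wells on the same plate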); settings: P. berghei liver stage in HepG2, luciferase luminescence, concentration not given here; parasite load remaining: stronger effect = lower value; viability: measured here: HepG2 viability without parasites
# [2] = signal quenchers or enhancers, Cy5 substrate/SSB – biochemical, NIH Clinical Collection, E. coli SSB, artefact control for HCV NS3 helicase inhibitor project (AID 743268; call rule not given here); settings: Cy5-oligo bound E. coli SSB, fluorescence interference
# [3] = system: Hepatitis C virus NS3 helicase; assay: blockers of NS3h binding to DNA – biochemical, fluorescence polarization, NIH Clinical Collection, primary screen (AID 743270; call rule not given here); settings: NS3 helicase binding to Cy5-dT15 DNA, stronger effect = higher value, concentration not given here
# [4] = biological target: Single-stranded DNA-binding protein (Escherichia coli (strain K12)) (UniProt P0AGE0); assay: SSB-ssDNA binding inhibitors – biochemical, fluorescence polarization, NIH Clinical Collection, counter-screen for HCV NS3 helicase inhibitor project (AID 743271; in the data active means inhibition above about 28%); settings: E. coli SSB-DNA binding, stronger effect = higher value, concentration not given here
# [5] = compounds distorting NS3 helicase fluorescence signal – biochemical, NIH Clinical Collection, artefact control for HCV NS3 helicase inhibitor project (AID 743272; call rule not given here;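 further: HCV NS3 helicase with a Cy5 labelled single stranded DNA probe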); settings: fluorescence interference counterscreen, HCV NS3 helicase assay; stronger effect = lower value
# [6] = system: Neuropilin-2 / VEGF-C interaction (human); assay: small molecules blocking Neuropilin-2/VEGF-C interaction – biochemical, microplate binding format, z-score (AID 743281; call rule not given here); settings: microplate NRP2/VEGF-C binding assay; stronger effect = lower value
# [7] = modulation of C. elegans fzo-1 (AID 1259413; call rule not given here;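 further: fzo-1 mutant C. elegans worms in liquid wells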); settings: C. elegans fzo-1 modulator screen, mean read-out; stronger effect = higher value
# F380Y = assay: BK channel mutant inhibitors and activators – cell-based, U2OS BacMam, thallium flux, beta subunits, selectivity assay, profiling panel (AID 1259406); settings: U2OS BacMam BK variants, at 30 µM;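 further: initial slope of Thallos dye fluorescence rise after thallium is added; log ratio against the mean of 0.3% DMSO vehicle wells on the same plate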
# F380Y/beta1 = assay: as above; settings: U2OS BacMam BK variants, at 30 µM
# F380Y/beta2Delta = assay: as above; settings: U2OS BacMam BK variants, at 30 µM
# F380Y/beta4 = assay: as above; settings: U2OS BacMam BK variants, at 30 µM
# [8] = biological target: Calcium-activated potassium channel subunit alpha-1 (Homo sapiens) + Leucine-rich repeat-containing protein 26 (Homo sapiens) (UniProt Q12791+Q2I0M4); assay: as above; settings: U2OS BacMam BK variants, F380Y/Slo1WT/gamma1, at 30 µM
# R275C = assay: as above; settings: U2OS BacMam BK variants, at 30 µM
# R275C/beta1 = assay: as above; settings: U2OS BacMam BK variants, at 30 µM
# R275C/beta2Delta = assay: as above; settings: U2OS BacMam BK variants, at 30 µM
# R275C/beta4 = assay: as above; settings: U2OS BacMam BK variants, at 30 µM
# R275C/Slo1WT/beta2 = assay: as above; settings: U2OS BacMam BK variants, at 30 µM
# [9] = viability loss with induced miR-34 in A549 – imaging, A549 dox-inducible miR-34, nuclei and caspase counts, primary screen (AID 1347080;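 active means compounds whose cell count with miR-34 switched on is under 0.7 times the count with it off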); settings: A549 miR-34 inducible, Hoechst nuclei count, 48 h
# [10] = galactose survival enhancers in mitochondrial complex I cybrids – cell-based, galactose medium, ATP luminescence, primary screen (AID 1645843;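 active means z-score of at least 1.8 in each of two replicates, scored against plate mean and spread of sample wells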;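 further: positive z means more ATP and so rescue of galactose-driven cybrid death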); settings: complex I mutant cybrid cells, 72 h, stronger effect = higher value
# [11] = MELAS cybrid and Rieske KO viability enhancers – cell-based, MELAS cybrids, Rieske KO mouse fibroblasts, CellTiter-Glo, primary screen (AID 1508586;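 active means mean z-score across replicates of 1.96 or higher in either the MELAS or the Rieske mutant cell line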;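 further: z relative to plate mean and SD of compound and empty wells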); settings: low glucose
# [12] = stronger effect = lower value, cell number ratio, induced over uninduced
# [13] = measured here: relative caspase fold change +Dox/-Dox
# [14] = measured here: total cells with miR-34 induction, stronger effect = lower value
# [15] = measured here: total cells without miR-34 induction
# [16] = MELAS cybrid survival, CellTiter-Glo 48 h, stronger effect = higher value
# [17] = Rieske KO mouse fibroblast survival, CellTiter-Glo 72 h
# Calcium-activated potassium channel subunit alpha-1 (Homo sapiens) + Leucine-rich repeat-containing protein 26 (Homo sapiens), sequence (Q2I0M4 whole entry, looked up, one chain of several): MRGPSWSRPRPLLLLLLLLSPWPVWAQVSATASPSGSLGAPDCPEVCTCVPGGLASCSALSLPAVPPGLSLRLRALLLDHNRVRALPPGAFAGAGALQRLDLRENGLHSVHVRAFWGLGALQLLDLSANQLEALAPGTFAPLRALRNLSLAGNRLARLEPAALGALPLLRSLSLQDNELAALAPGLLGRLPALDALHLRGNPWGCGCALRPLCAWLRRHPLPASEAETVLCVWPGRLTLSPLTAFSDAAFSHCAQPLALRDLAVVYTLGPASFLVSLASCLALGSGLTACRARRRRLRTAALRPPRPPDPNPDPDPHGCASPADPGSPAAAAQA
structure (smiles),measurement,setting,value
Nc1ncnc2c1ncn2[C@@H]1O[C@H](CO)C[C@@H]1O,parasite load remaining,[1],137% (inactive)
same,viability,[1],93.2%
same,fluorescence ratio,[2],0.96 (inactive)
same,inhibition,[3],-2.77% (inactive)
same,inhibition,[4],2.21% (inactive)
same,fluorescence ratio,[5],0.87 (inactive)
same,z-score,[6],-0.398 (inactive)
same,mean signal,[7],230 (inactive)
same,log fold change Tl+ flux,F380Y,0.0402 (inactive)
same,log fold change Tl+ flux,F380Y/beta1,0.0107 (inactive)
same,log fold change Tl+ flux,F380Y/beta2Delta,-0.0103 (inactive)
same,log fold change Tl+ flux,F380Y/beta4,0.0334 (inactive)
same,log fold change Tl+ flux,[8],0.00963 (inactive)
same,log fold change Tl+ flux,R275C,-0.0453 (inactive)
same,log fold change Tl+ flux,R275C/beta1,-0.0213 (inactive)
same,log fold change Tl+ flux,R275C/beta2Delta,0.0189 (inactive)
same,log fold change Tl+ flux,R275C/beta4,-0.00206 (inactive)
same,log fold change Tl+ flux,R275C/Slo1WT/beta2,0.0268 (inactive)
O=c1[nH]c2ccccc2c2ccccc12,fold change,[9]; [12],0.926 (inactive) and 0.97 (inactive)
same,fold change,[9]; [13],0.939 and 0.926
same,cell count,[9]; [14],7660 and 2830
same,cell count,[9]; [15],8280 and 2920
same,z-score,[10],0.885 (inactive)
same,log fold change Tl+ flux,F380Y,0.027 (inactive)
same,log fold change Tl+ flux,F380Y/beta1,0.0377 (inactive)
same,log fold change Tl+ flux,F380Y/beta2Delta,0.0285 (inactive)
same,log fold change Tl+ flux,F380Y/beta4,0.0704 (inactive)
same,log fold change Tl+ flux,[8],-0.0148 (inactive)
same,log fold change Tl+ flux,R275C,0.0279 (inactive)
same,log fold change Tl+ flux,R275C/beta1,-0.057 (inactive)
same,log fold change Tl+ flux,R275C/beta2Delta,0.0385 (inactive)
same,log fold change Tl+ flux,R275C/beta4,-0.0579 (inactive)
same,log fold change Tl+ flux,R275C/Slo1WT/beta2,-0.0287 (inactive)
CC(=O)CCCCn1cnc2c1c(=O)n(C)c(=O)n2C,parasite load remaining,[1],108% (inactive)
same,viability,[1],91.8%
same,fluorescence ratio,[2],1.04 (inactive)
same,inhibition,[3],-0.4% (inactive)
same,inhibition,[4],-0.1% (inactive)
same,fluorescence ratio,[5],0.95 (inactive)
same,z-score,[6],-1.78 (inactive)
same,mean signal,[7],257 (inactive)
same,fold change,[9]; [12],0.919 (inactive)
same,fold change,[9]; [13],1.72
same,cell count,[9]; [14],9610
same,cell count,[9]; [15],10500
same,z-score,[10],0.63 (inactive)
same,log fold change Tl+ flux,F380Y,-0.0664 (inactive)
same,log fold change Tl+ flux,F380Y/beta1,-0.015 (inactive)
same,log fold change Tl+ flux,F380Y/beta2Delta,-0.0429 (inactive)
same,log fold change Tl+ flux,F380Y/beta4,-0.0419 (inactive)
same,log fold change Tl+ flux,[8],0.0418 (inactive)
same,log fold change Tl+ flux,R275C,-0.00612 (inactive)
same,log fold change Tl+ flux,R275C/beta1,-0.0249 (inactive)
same,log fold change Tl+ flux,R275C/beta2Delta,0.0157 (inactive)
same,log fold change Tl+ flux,R275C/beta4,-0.0496 (inactive)
same,log fold change Tl+ flux,R275C/Slo1WT/beta2,-0.0588 (inactive)
CN(CCO)CC(O)Cn1cnc2c1c(=O)n(C)c(=O)n2C (stereo not drawn) (tested in a mixture with another compound),parasite load remaining,[1],65% (inactive)
same,viability,[1],66.2%
same,fluorescence ratio,[2],0.97 (inactive)
same,inhibition,[3],-0.22% (inactive)
same,inhibition,[4],0.39% (inactive)
same,fluorescence ratio,[5],0.94 (inactive)
same,z-score,[6],-0.276 (inactive)
same,mean signal,[7],208 (inactive)
same,fold change,[9]; [12],1.72 (inactive)
same,fold change,[9]; [13],0.852
same,cell count,[9]; [14],8830
same,cell count,[9]; [15],5120
same,z-score,[10],0.47 (inactive)
same,log fold change Tl+ flux,F380Y,0.0136 (inactive)
same,log fold change Tl+ flux,F380Y/beta1,0.0124 (inactive)
same,log fold change Tl+ flux,F380Y/beta2Delta,-0.0171 (inactive)
same,log fold change Tl+ flux,F380Y/beta4,0.017 (inactive)
same,log fold change Tl+ flux,[8],0.0349 (inactive)
same,log fold change Tl+ flux,R275C,-0.0477 (inactive)
same,log fold change Tl+ flux,R275C/beta1,0.0362 (inactive)
same,log fold change Tl+ flux,R275C/beta2Delta,-0.03 (inactive)
same,log fold change Tl+ flux,R275C/beta4,-0.00112 (inactive)
same,log fold change Tl+ flux,R275C/Slo1WT/beta2,0.00717 (inactive)
O=c1[nH]c(=O)n(C2CC(O)C(CO)O2)cc1F (stereo not drawn),parasite load remaining,[1],68.3% (inactive)
same,viability,[1],115%
same,fluorescence ratio,[2],1.03 (inactive)
same,inhibition,[3],-1.36% (inactive)
same,inhibition,[4],1.81% (inactive)
same,fluorescence ratio,[5],1.04 (inactive)
same,fold change,[9]; [12],1.17 (inactive) and 1.12 (inactive)
same,fold change,[9]; [13],3.66 and 0.771
same,cell count,[9]; [14],2970 and 2380
same,cell count,[9]; [15],2550 and 2130
same,z-score,[11]; [16],-0.408 (inactive)
same,z-score,[11]; [17],0.487
same,z-score,[10],-1.07 (inactive)
same,log fold change Tl+ flux,F380Y,-0.00405 (inactive)
same,log fold change Tl+ flux,F380Y/beta1,0.0394 (inactive)
same,log fold change Tl+ flux,F380Y/beta2Delta,0.0245 (inactive)
same,log fold change Tl+ flux,F380Y/beta4,0.0173 (inactive)
same,log fold change Tl+ flux,[8],-0.00699 (inactive)
same,log fold change Tl+ flux,R275C,0.0218 (inactive)
same,log fold change Tl+ flux,R275C/beta1,0.000317 (inactive)
same,log fold change Tl+ flux,R275C/beta2Delta,0.0028 (inactive)
same,log fold change Tl+ flux,R275C/beta4,-0.0029 (inactive)
same,log fold change Tl+ flux,R275C/Slo1WT/beta2,-0.136 (active)
CC(C(O)c1ccc(O)cc1)N1CCC(Cc2ccccc2)CC1 (stereo not drawn),fluorescence ratio,[2],1.03 (inactive)
same,inhibition,[3],-6.73% (inactive)
same,inhibition,[4],-4.72% (inactive)
same,fluorescence ratio,[5],0.98 (inactive)
same,z-score,[6],-0.156 (inactive)
same,mean signal,[7],233 (inactive)
same,z-score,[11]; [16],-0.121 (inactive) and -0.969 (inactive) and -0.489 (inactive)
same,z-score,[11]; [17],-0.18 and -0.279 and 1.18
same,z-score,[10],-1.16 (inactive) and -1.04 (inactive) and -0.25 (inactive)
same,log fold change Tl+ flux,F380Y,0.0449 (inactive)
same,log fold change Tl+ flux,F380Y/beta1,-0.0111 (inactive)
same,log fold change Tl+ flux,F380Y/beta2Delta,0.00326 (inactive)
same,log fold change Tl+ flux,F380Y/beta4,0.0228 (inactive)
same,log fold change Tl+ flux,[8],-0.0962 (active)
same,log fold change Tl+ flux,R275C,-0.193 (active)
same,log fold change Tl+ flux,R275C/beta1,-0.0365 (inactive)
same,log fold change Tl+ flux,R275C/beta2Delta,-0.218 (active)
same,log fold change Tl+ flux,R275C/beta4,-0.0303 (inactive)
same,log fold change Tl+ flux,R275C/Slo1WT/beta2,0.00646 (inactive)
CCCCCN=C(N)NN=Cc1c[nH]c2ccc(OC)cc12,parasite load remaining,[1],0.065% (inactive)
same,viability,[1],3.78%
same,fold change,[9]; [12],1.42 (inactive)
same,fold change,[9]; [13],1.01
same,cell count,[9]; [14],18.5
same,cell count,[9]; [15],13
same,z-score,[10],-1.88 (inactive)
same,log fold change Tl+ flux,F380Y,0.707 (active)
same,log fold change Tl+ flux,F380Y/beta1,0.869 (active)
same,log fold change Tl+ flux,F380Y/beta2Delta,0.585 (active)
same,log fold change Tl+ flux,F380Y/beta4,0.841 (active)
same,log fold change Tl+ flux,[8],0.468 (active)
same,log fold change Tl+ flux,R275C,0.229 (active)
same,log fold change Tl+ flux,R275C/beta1,0.839 (active)
same,log fold change Tl+ flux,R275C/beta2Delta,-0.0142 (inactive)
same,log fold change Tl+ flux,R275C/beta4,0.743 (active)
same,log fold change Tl+ flux,R275C/Slo1WT/beta2,0.7 (active)
